{"source": "PubChem BioAssay AID1220", "about": "(Sanford-Burnham Center for Chemical Genomics, 2008)", "note": "Out of some 190,000 compounds screened, about 1,300 (0.68%) were called active. The sample holds actives, similar compounds and a random draw of the others, so the mix is not that of the screen. Cut-off read from the data, not from the text of the source: active = inhibition above about 50%; inactive = the rest.", "data": [{"target": "Mannose-6-phosphate isomerase (Homo sapiens) (UniProt P34949)", "sequence (P34949 whole entry, looked up)": "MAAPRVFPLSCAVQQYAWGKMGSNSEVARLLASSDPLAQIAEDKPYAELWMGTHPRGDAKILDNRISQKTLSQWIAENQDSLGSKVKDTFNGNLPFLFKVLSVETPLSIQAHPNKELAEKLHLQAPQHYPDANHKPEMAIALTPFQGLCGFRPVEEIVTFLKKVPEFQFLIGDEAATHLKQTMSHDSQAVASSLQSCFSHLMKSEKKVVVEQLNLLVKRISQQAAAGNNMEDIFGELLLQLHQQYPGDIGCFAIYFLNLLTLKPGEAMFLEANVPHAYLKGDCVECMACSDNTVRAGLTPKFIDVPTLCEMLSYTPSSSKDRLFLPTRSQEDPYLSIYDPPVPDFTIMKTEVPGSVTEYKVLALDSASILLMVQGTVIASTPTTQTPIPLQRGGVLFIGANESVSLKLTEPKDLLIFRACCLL", "experiment": "human PMI inhibitors, high substrate, primary screen, biochemical, fluorescence intensity, high mannose 6-phosphate (AID 1220)", "conditions": "recombinant PMI enzyme, coupled fluorescence intensity; at 20 µM; hits give high values", "values": [{"smiles": "CC(C(=O)N1CCCc2c1c(=O)oc1ccc(O)cc21)N1CCc2ccccc2C1", "note": "(stereo not given)", "inhibition": "69% (active)"}, {"smiles": "Oc1c(Cl)cc(Cl)cc1C=Nc1ccccc1N1CCCC1", "inhibition": "33.7% (inactive)"}, {"smiles": "CCOC(=O)c1nn(-c2ccccc2)c(=O)c2c(N)scc12", "inhibition": "63.3% (active)"}, {"smiles": "CCOC(=O)c1cnc2ccc(OCC)cc2c1NCc1ccccc1", "inhibition": "43.5% (inactive)"}, {"smiles": "COc1ccccc1-c1nc2ccccc2nc1-c1ccccc1OC", "inhibition": "2.8% (inactive)"}, {"smiles": "CCc1ccc(S(=O)(=O)/N=C2\\C=CC(=O)c3ccccc32)cc1", "inhibition": "50.7% (active)"}, {"smiles": "COc1ccccc1CNC(=O)C1CCC(CNc2c(N3CCOCC3)c(=O)c2=O)CC1", "note": "(stereo not given)", "inhibition": "16.7% (inactive)"}, {"smiles": "Cc1ccc(Nc2nc(Nc3ccc(C)cc3)nc(SC3=NCCS3)n2)cc1", "inhibition": "8.1% (inactive)"}, {"smiles": "COc1ccccc1C(=O)Nc1cc2cc(Cl)ccc2oc1=O", "inhibition": "-8% (inactive)"}, {"smiles": "CCOc1cc(NC(=S)Nc2ccc(Cl)cc2)c(OCC)cc1NC(C)=O", "inhibition": "55.9% (active)"}, {"smiles": "N#CCCn1c2ccccc2c2nc3ccccc3nc21", "inhibition": "-21.1% (inactive)"}, {"smiles": "c1ccc(CCn2nnnc2C(c2cccnc2)N2CCN(c3nc4ccccc4s3)CC2)cc1", "note": "(stereo not given)", "inhibition": "15.2% (inactive)"}, {"smiles": "CCOC(=O)C1=C(CSc2nccn2C)NC(=O)NC1c1cc(C)ccc1C", "note": "(stereo not given)", "inhibition": "-2% (inactive)"}, {"smiles": "CCN1CCN(CC(=O)NC2CCCC2)C(=O)C1=O", "inhibition": "5.9% (inactive)"}, {"smiles": "CCCC(=O)Nc1ccc(C(N)=O)cc1", "inhibition": "5.2% (inactive)"}, {"smiles": "COc1ccccc1NC(=O)c1sc2nc(-c3ccco3)ccc2c1N", "inhibition": "11.5% (inactive)"}, {"smiles": "CC(=O)Cc1nsc(NC(=O)c2ccccc2)n1", "inhibition": "6.4% (inactive)"}, {"smiles": "CC(=O)OCCCNc1cc(Sc2ccc(C)cc2)c2nonc2c1[N+](=O)[O-]", "inhibition": "45.7% (inactive)"}, {"smiles": "COc1cc(/C(C)=N/Nc2ccc(C(=O)O)cc2)cc(OC)c1OC", "inhibition": "-109% (inactive)"}, {"smiles": "Cc1ccn(-c2cc(O)c(-n3ccc(C)n3)cc2O)n1", "inhibition": "13.9% (inactive)"}, {"smiles": "C=CCNC1=C(Cl)C(=O)c2ccccc2C1=O", "inhibition": "38.6% (inactive)"}, {"smiles": "Nc1[nH]ncc1-c1ccc(Cl)cc1", "inhibition": "-1.5% (inactive)"}, {"smiles": "COc1ccc(CCN2C(=O)C3C4C=CC(C4)C3C2=O)cc1OC", "note": "(stereo not given)", "inhibition": "14% (inactive)"}, {"smiles": "Cc1oc(/N=C/c2ccccc2O)c(C#N)c1C", "inhibition": "-16.8% (inactive)"}, {"smiles": "Cc1sc2ncnc(NCC(C)(C)N3CCOCC3)c2c1C", "inhibition": "-3.6% (inactive)"}, {"smiles": "COc1ccc(-c2nc(S(=O)(=O)c3ccccc3)c(N3CCOCC3)o2)cc1", "inhibition": "3.3% (inactive)"}, {"smiles": "Cc1cc(C)n2c(SC/C(O)=C(\\C#N)c3nc4ccccc4[nH]3)nnc2n1", "inhibition": "53.4% (active)"}, {"smiles": "Cc1c(C(=O)OCC(=O)Nc2ccc3c(c2)OCO3)cccc1[N+](=O)[O-]", "inhibition": "16.9% (inactive)"}, {"smiles": "O=[N+]([O-])c1ccc2cn[nH]c2c1", "inhibition": "1.3% (inactive)"}, {"smiles": "O=C(Cn1cncn1)N/N=C/c1ccc(Cl)cc1", "inhibition": "-5% (inactive)"}, {"smiles": "CCOc1cc(NC(=S)NCC2CCCO2)c(OCC)cc1NC(=O)c1ccc(OC)cc1", "note": "(stereo not given)", "inhibition": "35% (inactive)"}, {"smiles": "Cc1nc2n(n1)C(O)c1cc([N+](=O)[O-])ccc1S2", "note": "(stereo not given)", "inhibition": "7.3% (inactive)"}, {"smiles": "CCOC(=O)c1c(C)oc2c1c(C(c1ccccc1)N1CCOCC1)c(O)c1ccccc12", "note": "(stereo not given)", "inhibition": "30.5% (inactive)"}, {"smiles": "CCN(CC)c1ccc(C=Nc2ccc(C)cc2C)c(O)c1", "inhibition": "36.9% (inactive)"}, {"smiles": "Cc1ccccc1Nc1nc(N)nc(CN2CCN(Cc3ccc4c(c3)OCO4)CC2)n1", "inhibition": "-1.7% (inactive)"}, {"smiles": "Oc1[nH]c2ccccc2c1/C=N/c1nccs1", "inhibition": "-1% (inactive)"}, {"smiles": "CCOc1ccc2[nH]c(=O)c(CN(CCO)C(=O)c3ccccc3F)cc2c1", "inhibition": "-1% (inactive)"}, {"smiles": "O=[N+]([O-])c1ccc(-c2ccc(C=Nc3cccc4ccccc34)o2)cc1", "inhibition": "70% (active)"}, {"smiles": "O=C(COC(=O)c1cc2c(s1)CCCC2)Nc1ccc(Cl)cn1", "inhibition": "4.6% (inactive)"}, {"smiles": "C[n+]1ccc(/C=C/c2ccccc2O)c2ccccc21", "inhibition": "12.7% (inactive)"}, {"smiles": "O=C1c2ccccc2-c2nccnc21", "inhibition": "6.6% (inactive)"}, {"smiles": "COc1ccc(/C=C(/NC(=O)c2ccccc2)C(=O)N/N=C/c2ccc3c(c2)OCO3)cc1OC", "inhibition": "-10.4% (inactive)"}, {"smiles": "COc1ccc(CN2CCN(C(=O)CC(C)C)CC2)cc1OC", "inhibition": "-3.1% (inactive)"}, {"smiles": "N#C/C(=C\\c1ccc(-c2ccccc2[N+](=O)[O-])o1)C(=O)N1CCOCC1", "inhibition": "45.8% (inactive)"}, {"smiles": "Cc1cc(N2CCOCC2)nc2ccc(NC(=S)N3CCN(c4ccccc4)CC3)cc12", "inhibition": "52.5% (active)"}, {"smiles": "CC(=O)Cc1cc(O)c2ccccc2c1OC(=O)c1ccccc1", "inhibition": "68.6% (active)"}, {"smiles": "Cc1nc2ccc(NC(=O)NCCO)cc2s1", "inhibition": "3.3% (inactive)"}, {"smiles": "O=C(OCc1cccnc1)C1=Cc2ccccc2OC1", "inhibition": "-1.4% (inactive)"}, {"smiles": "COc1ccc(CCN(Cc2cc3cc(C)cc(C)c3nc2Cl)C(=O)C2CC2)cc1", "inhibition": "15.7% (inactive)"}, {"smiles": "CC1SC(c2ccc(Cl)cc2)NC1=O", "note": "(stereo not given)", "inhibition": "7.4% (inactive)"}]}]}
